G9a block – G9a (human) methyltransferase inhibition | G9a H3K9 monomethylation, AlphaScreen, 2 h | Potency, µM (doses to about 102 µM), without a hit: top-dose activity, negative = inhibition, usual class: inhibitors | actives 8.8% (n = 350,000) | AID 504332; also: % is scaled to controls: 0 for no effect and ±100 for the full control effect; nearly all actives have a fitted effect of over 75% in size
Target sequence (Q96KQ7 913-1193 limits assumed): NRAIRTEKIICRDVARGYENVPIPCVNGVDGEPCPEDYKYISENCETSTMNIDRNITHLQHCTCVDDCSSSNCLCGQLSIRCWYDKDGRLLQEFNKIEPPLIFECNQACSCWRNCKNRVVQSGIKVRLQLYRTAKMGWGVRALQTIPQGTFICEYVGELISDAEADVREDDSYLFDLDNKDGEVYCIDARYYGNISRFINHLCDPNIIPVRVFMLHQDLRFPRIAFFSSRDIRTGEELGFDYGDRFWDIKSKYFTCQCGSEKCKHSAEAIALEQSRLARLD
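Enzyme 20 nM + cpd, 15 min RT; add b-H3K9 pep 500 nM / SAM 20 uM; 2 h RT; anti-H3K9me1 Ab 0.5 ug/mL + SA donor / anti-rabbit acceptor beads 20 ug/mL each, 10 min; AlphaScreen read.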
BAZ2B inh – inhibitors of human BAZ2B bromodomain | Q9UIF8 | AlphaScreen BAZ2B-H3K14Ac peptide displacement | Potency, µM (highest dose often 114 µM), without a hit: at the highest dose activity change, negative = inhibition, actives largely listed as inhibitors | actives 4.4% (n = 360,000) | AID 504333; also: % is scaled to controls: 0 for no effect and ±100 for the full control effect; nearly all actives have a fitted effect of over 60% in size
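Protein-peptide AlphaScreen: BAZ2B 50 nM, b-H3K14Ac 50 nM, 1x PBS pH 7.4 + 0.01% Tween-20. Preincubation 30 min RT; cpd 30 min RT (top 110 uM); beads 20 min RT, light-protected.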
PLK1 PBD block – inhibitors of human PLK1 polo-box domain binding | AID 720504 | Potency, µM, without a hit: max response, negative = inhibition, hits mostly inhibitors | actives 2.8% (n = 360,000) | Plk1 PBD binding of FITC phosphopeptide, fluorescence polarization | P53350; also: series mostly up to about 57 µM; % is scaled to controls: 0 for no effect and ±100 for the full control effect; nearly all actives have a fitted effect of over 65% in size
HP1b chromo inh – blocks HP1-beta chromodomain binding to methylated histone tails | P83916 | AlphaScreen HP1-beta / biotin-H3K9me3 peptide binding | Potency, µM (highest dose often 114 µM), for inactives: top-dose activity change, negative = inhibition, actives largely listed as inhibitors | actives 0.56% (n = 390,000) | AID 540317; also: nearly all actives have a fitted effect of over 70% in size
Target sequence (P83916 whole entry, looked up): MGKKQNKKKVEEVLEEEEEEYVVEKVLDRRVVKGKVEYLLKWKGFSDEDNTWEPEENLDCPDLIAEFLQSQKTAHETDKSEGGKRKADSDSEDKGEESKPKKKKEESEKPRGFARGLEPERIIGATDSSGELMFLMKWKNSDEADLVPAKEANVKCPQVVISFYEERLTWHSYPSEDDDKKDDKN
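Compound inhibition of the preformed complex between 50 nM HP1-beta and 50 nM biotinylated H3K9me3 peptide was read by AlphaScreen. Buffer was PBS pH 7.4 with 0.01% Tween-20. Incubations ran 30 min at room temperature, with 10 ug/mL donor/acceptor beads.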
VDR inhibitor – blocks the human vitamin D receptor; P11473; VDR-SRC2-3 peptide fluorescence polarization, 2 h; Potency, µM, inactives show max response, negative = inhibition, actives largely listed as inhibitors; actives 0.93% (n = 400,000); AID 504847; also: % is scaled to controls: 0 for no effect and ±100 for the full control effect
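Two reagent solutions held at 4 deg C in the dark were dispensed, compounds pinned at 23 nl, and the mixture incubated 2 h at room temperature. Read-out: fluorescence polarization of VDR–SRC2-3 peptide binding.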
JMJD2A Tudor inh – blocks the human JMJD2A Tudor domain; actives 4.4% (n = 390,000); O75164; Potency, µM (highest dose often 114 µM), inactives show at the highest dose activity change, negative = inhibition, actives largely listed as inhibitors; AID 504339; AlphaScreen JMJD2A-Tudor / H3K4me3 peptide binding; also: % is scaled to controls: 0 for no effect and ±100 for the full control effect; nearly all actives have a fitted effect of over 50% in size
Starred values were filed as active, the others as inactive; ? = inconclusive; · = not tested or not shown; ! = not confirmed by another sample; [ ] = remark or other dose. Most compounds without a hit are left out; they make up all but 11% or so of the library. Calls follow the shape of the dose curve; as a rule, active = well fitted curve in the direction sought with a large enough effect; inconclusive = small, poorly fitted or top-dose-only effect, or another doubt; inactive = no such curve, though single readings can be large; an effect the other way counts as inactive or inconclusive. Potency is read from the fitted curve at half-maximal effect.

SMILES	G9a block	BAZ2B inh	PLK1 PBD block	HP1b chromo inh	VDR inhibitor	JMJD2A Tudor inh
CCN(CC)/C(Sc1ccccc1)=C(\C(Cl)=C(Cl)Cl)[N+](=O)[O-]	?	50µM*	?	-16%	-2%	-34%
CC(C)c1ccc(NC2CCCN(C(=O)CN3CCCCC3=O)C2)cc1 (stereo not given)	·	·	2%	·	·	·
Cc1ccc(OCC(=O)Nc2ccc3nc(SCC(=O)N4CCOCC4)sc3c2)cc1	10%[59 µM]	-10%	·	49%	15%	-5%
COc1ccc(OC)c(C(=O)COC(=O)c2cccnc2Cl)c1	1%	10%	-10%	56%	5%	-7%[11.4 µM]
COc1cccc2c(N/N=C/c3ccc(O)c(O)c3)cc(C)nc12	35µM*	?	-4%	57%	-12%	?
O=C1c2ccccc2C(O)(c2ncc[nH]2)N1C1CCCCC1 (stereo not given)	20µM*	-7%	-4%	17%	-4%	?
CS(=O)(=O)C1=NSC2=NC(=O)/C(=C\c3ccc(-c4ccccc4)o3)C(=N)N21	50µM*	-6%	·	·	·	·
COC(=O)/C=C1\S/C(=N/N=C/c2ccc(Cl)cc2)NC1=O	·	?	30µM*	2%	-14%	?
O=C1NC(=O)/C(=C/c2ccccc2OCc2ccccc2)S1	40µM*	-33%	?	9%	-28%	-23%
COc1ccc(CCNC(=O)C(=O)c2cn(CC(=O)N3CCCC3)c3ccccc23)cc1	·	·	7%	·	·	·
COCCNC(=O)c1ccccc1NC(=O)c1ccccc1SC	4.5µM*	-13%	-4%	17%	3%	-6%
CCC(C)c1cc([N+](=O)[O-])cc([N+](=O)[O-])c1OC(=O)OC(C)C (stereo not given)	·	·	·	·	11µM*	·
CCOc1ccc(C(=O)N/N=C/c2cc(Cl)ccc2[N+](=O)[O-])cc1	-45%[59 µM]	56µM*	0%	-11%	-23%	?
O=C(COc1ccccc1)NNC(=O)COc1ccc([N+](=O)[O-])cc1	?	-17%	-15%	20%	-11%	-12%
N[C@H](C(=O)O)[C@H](Cc1ccccc1)C(=O)O	7.1µM*	·	·	·	6%	·
Cc1ccc(-c2cc(C(=O)O)n[nH]2)s1	-3%	-11%	-11%	17%	9%	-4%[11.4 µM]
CC(=O)Nc1ccc(CN(C)c2c(C)nc3ccc(C(=O)NC4CCN(Cc5ccccc5)CC4)cn23)cc1	·	·	-9%	·	·	·
COCCNc1oc(-c2ccc(COc3ccc(OC)cc3)o2)nc1C#N	-29%[59 µM]	?	·	?	15%	?
S=C(Nc1cccnc1)NC1CCCCCCC1	14%[59 µM]	0%	-24%	30%	-26%	-2%
Cc1[nH]c(=O)[nH]c(=O)c1/C=N/NC(=O)[C@H](C)N	?	50µM*	-19%	33%	-3%	56µM*
COc1ccc(N2CCN(C(CNC(=O)c3ccc(C)cc3)c3ccc4c(c3)OCO4)CC2)cc1 (stereo not given)	8.9µM*	20µM*	·	-18%[57 µM]	7%	28µM*
O=C(CSc1n[nH]c(-c2ccccc2)n1)Nc1ncccn1	?	-36%	-2%	37%	-4%	0%
Cc1ccc2nc(-c3cccc(N)c3)[nH]c2c1	-9%[59 µM]	5%	1%	30%	-5%	0%
CCS(=O)(=O)n1nc(-c2ccco2)nc1NCc1ccc(C(C)C)cc1	?	-30%	·	11%	14%	-6%
CN(C)C(=O)NC1C=CS(=O)(=O)C1 (stereo not given)	-41%	4%	-7%	23%	-8%	-5%
SMILES	G9a block	BAZ2B inh	PLK1 PBD block	HP1b chromo inh	VDR inhibitor	JMJD2A Tudor inh
Cc1cccc(NC(=O)CSc2cccc3cccnc23)c1C	13%[0.501 µM]	-1%	?	22%	-1%	-1%
Cc1ccc(CC(=O)Nc2ccc(C(=O)N3CCOCC3)cc2)cc1	18µM*	-19%	-11%	11%	-16%	-1%
N#Cc1c(-c2ccccc2F)cc(C2CC2)nc1SCC(=O)c1cccs1	45µM*	-4%	-19%	29%	-2%	-4%
COc1cc(C)c(CN2CCC(Cc3ccccc3)CC2)cc1C	·	56µM*	-11%	-19%	-29%	28µM*
COc1cccc(-n2cc(C(=O)Oc3ccc(F)cc3)c3ccccc3c2=O)c1	9%[59 µM]	3%	·	17%[57 µM]	0%	-10%
CCC(C)NCCOCCOc1ccc(C)cc1Br (stereo not given)	?	56µM*	-6%	?	7%	2.5µM*
Cc1c(C)n(Cc2ccccc2)c2ccc(C(=O)OCCCN(C)C)cc12	9%	-12%	-9%	?	1%	40µM*
CN(C)S(=O)(=O)n1cc(/C=C(\NC(=O)c2ccccc2F)C(=O)N2CCOCC2)c2ccccc21	-9%	-2%	19µM*	17%	?	?
COc1cccc(C2C=C(c3ccc(C)cc3)Nc3c(C(=O)Nc4ccc(F)cc4)cnn32)c1OC (stereo not given)	?	?	·	-11%	2%	?
CC1(C)C(/C=C/C=C/C=C/C=C2\N(CCCCS(=O)(=O)O)c3ccc4ccccc4c3C2(C)C)=[N+](CCCCS(=O)(=O)[O-])c2ccc3ccccc3c21	?	·	?	?	?	6.3µM*
COc1ccc(NS(=O)(=O)c2ccc(C)c(C(=O)NCc3ccccc3CN3CCCC3)c2)cc1	·	·	-6%	·	·	·
Cc1ccc(NC(=S)Nc2cccc(S(=O)(=O)Nc3c(C)n(C)n(-c4ccccc4)c3=O)c2)cc1	45µM*	-19%	?	-3%	-7%	-21%
Cc1cccc(OCC(=O)Nc2nnc(-c3ccco3)s2)c1	50µM*	-32%	-14%	35%	3%	-3%
CCS(=O)(=O)N1CCC(NC(=O)C(Cc2ccc(OC)c(OC)c2)NC(C)=O)CC1 (stereo not given)	·	-1%	1%	46%	-17%	-1%
Cc1onc(-c2c(F)cccc2Cl)c1C(=O)Nc1sc2c(c1C#N)CCC(C(C)(C)C)C2 (stereo not given)	?	-3%	-11%	2%	4%	-24%
Cc1nnsc1NC(=O)OCC(C)(C)C	50µM*	5%	0%	17%	-6%	-9%
COC(=O)c1cc(COC(=O)CNC(=O)c2ccc(Br)cc2)oc1C	·	·	-12%	16%	-5%	-8%
CC(C)(C)c1cc(C(=O)O)n[nH]1	13µM*	?	-5%	-5%	?	50µM*
c1ccc(C2c3[nH]c4ccccc4c3CCN2Cc2cccn2-c2ccccn2)nc1 (stereo not given)	?	20µM*	5%	-9%	-2%	?
COc1cc(OC)c(NC(=O)N2CCN3CCCCC3C2)cc1Cl (stereo not given)	-6%[59 µM]	-18%	·	20%	9%	-8%
CC(C)C[C@H](NC(=O)c1[nH]cnc1C(=O)N[C@@H](C)C(=O)OC(C)(C)C)C(=O)OC(C)(C)C	26%[12.7 µM]	9%	5%	46%	-6%	-18%

Screens from PubChem.
